# According to PubChem BioAssay (NCATS):
# Inconclusive results are not listed. A call without a number means that no potency is given here. Calls of active or inactive are those of the source. Unless noted, calls follow the shape of the dose curve; as a rule, active = well fitted curve in the direction sought with a large enough effect; inconclusive = small, poorly fitted or top-dose-only effect, or another doubt; inactive = no such curve, though single readings can be large; an effect the other way counts as inactive or inconclusive.
# Assays:
# [1] = molecular target: Voltage-gated inwardly rectifying potassium channel KCNH2 (Homo sapiens) (UniProt Q12809); test: qHTS Assay for Small Molecule Inhibitors of the Human hERG Channel Activity (AID 588834);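 also: lower thallium flux fluorescence means stronger hERG block; nearly all actives have a fitted effect of over 50% in size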; also: potency is read from the fitted curve at half-maximal effect
# Method in brief: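 Measured: FluxOR fluorescence after thallium stimulation in U2OS cells transduced with hERG by baculovirus. Compounds pre-incubated around 10 min; medium Opti-MEM with 2% FCS. AC50 from Hill equation.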
# [2] = qHTS assay for small molecule antagonists of retinoid X receptor alpha signaling (AID 588546; active = well fitted inhibition curve with a large enough effect in the signal ratio, with a control signal flat, not every such curve was filed as active; the % refers to the signal ratio; also: potency is read from the fitted curve at half-maximal effect;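 as to max response: cells stimulated with 9-cis-retinoic acid as agonist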); conditions: HEK293T RXRa-UAS-bla, beta-lactamase ratio, antagonist mode; measured here: W530 green channel, cytotoxicity proxy
# Method in brief: (§1)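 Beta-lactamase reporter inhibition, read as CCF4 fluorescence ratio (ex 405, em 460/530 nm) after 2 h at RT. HEK293T UAS-bla cells, 2500/well, were stimulated with 9-cis-RA at 500 or 100 nM final alongside test compound for 18 h at 37 C.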
# [3] = molecular target: Retinoic acid receptor RXR-alpha (Homo sapiens) (UniProt P19793); test: as above; conditions: HEK293T RXRa-UAS-bla, beta-lactamase ratio, antagonist mode
# Method in brief: as §1
# [4] = S16 Schwann cell viability assay (CellTiter-Glo assay) (AID 624031); also: nearly all actives have a fitted effect of over 70% in size; also: potency is read from the fitted curve at half-maximal effect
# Method in brief: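 Rat S16 Schwann cells without reporter constructs received compound or DMSO for 24 h at 37 °C under 5% CO2. Cellular ATP was then quantified by CellTiter-Glo luminescence, with vehicle wells defined as 0% activity and cell-free wells as reference.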
# [5] = S16 Schwann cell PMP22 intronic element firefly luciferase assay (AID 624032); also: nearly all actives have a fitted effect of over 30% in size; also: potency is read from the fitted curve at half-maximal effect
# Method in brief: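 Rat S16 Schwann cells stably carrying a PMP22 intronic element-driven Fluc reporter were seeded overnight, then exposed to compounds for 24 h at 37 °C. Luminescence was normalized to PTC124 (positive control) and DMSO (0% activity).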
# [6] = molecular target: Vitamin D3 receptor (Homo sapiens) (UniProt P11473); test: qHTS assay for small molecule antagonists of vitamin D receptor signaling (AID 588541; calls by dose curve;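 also: receptor activated by calcitriol during compound treatment; series mostly up to about 77 µM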)
# Method in brief: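 VDR-UAS-bla HEK293T cells (2000/well, 2% charcoal-stripped FBS) were treated with titrated compounds plus 1-alpha,25-dihydroxyvitamin D3 (50 nM or 3 nM final) for 16 h at 37 C. CCF4 beta-lactamase fluorescence was read; Hill fits gave IC50.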
# [7] = molecular target: Vitamin D3 receptor (Homo sapiens) (UniProt P11473); test: qHTS assay for small molecule agonists of vitamin D receptor signaling (AID 588543; calls by dose curve)
# Method in brief: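 qHTS in agonist mode: compound titrations stimulate a VDR-driven β-lactamase reporter in HEK293T cells over 16 h at 37 °C. Response normalized to 50 nM 1α,25-dihydroxyvitamin D3 = 100%, DMSO = 0%; Hill fitting gives EC50 and maximal response.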
# [8] = qHTS assay for small molecule agonists of retinoid X receptor alpha signaling (AID 588544); conditions: HEK293T RXRa-UAS-bla, beta-lactamase reporter, 18 h; 530 nm emission
# [9] = molecular target: Thyroid hormone receptor beta (Homo sapiens) (UniProt P10828); test: qHTS assay for small molecule agonists of thyroid hormone receptor beta signaling (AID 588545; calls by dose curve)
# Method in brief: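 TR-UAS-bla-GripTite HEK 293 cells in medium with 2% charcoal/dextran FBS, 0.1 mM NEAA and 1 mM sodium pyruvate were treated with titrated compounds for 18 hrs at 37 C. Beta-lactamase reporter was read with CCF4 dye (ex 405, em 460/530 nm); EC50 from Hill fits.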
# [10] = molecular target: Thyroid hormone receptor beta (Homo sapiens) (UniProt P10828); test: qHTS assay for small molecule antagonists of thyroid hormone receptor beta signaling (AID 588547; active = well fitted inhibition curve with a large enough effect in the signal ratio, with a control signal flat, not every such curve was filed as active; the % refers to the signal ratio;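 also: cells stimulated with 0.4 nM T3 agonist during compound exposure; series mostly up to about 77 µM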); conditions: TR-UAS-bla HEK293, beta-lactamase ratio, antagonist mode, 18 h
# Method in brief: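 TR-UAS-bla GripTite HEK293 cells in 2% charcoal/dextran FBS medium were preincubated 4 h at 37 C, given compound (0.59 nM to 92 uM) plus 0.4 nM T3 (final) for 18 h, then CCF4 for 2 h at RT; Hill fit gave IC50.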
# [11] = molecular target: Luciferin 4-monooxygenase (Photinus pyralis) (UniProt P08659); test: Biochemical firefly luciferase enzyme assay for NPC (AID 624030);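 also: purified P. pyralis luciferase at 10 nM with luciferin and ATP substrate; series mostly up to about 59 µM; nearly all actives have a fitted effect of over 70% in size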
# Method in brief: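 Counter-screen for direct inhibition of the luciferase enzyme by approved-drug library compounds, run at 10 nM enzyme in 50 mM Tris acetate (final). Luminescence was read within 5 min of enzyme-buffer addition and normalized to PTC124 versus DMSO (0%).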
# [12] = S16 Schwann cell PMP22 intronic element beta-lactamase assay (AID 624044; calls by dose curve; also: nearly all actives have a fitted effect of over 15% in size)
# Method in brief: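 Rat S16 Schwann cells with beta-Lac driven by a PMP22 intronic element, compound-treated 24 h at 37 °C. LiveBLAzer FRET B/G read: 460 nm normalized to potassium clavulanate vs DMSO; 535 nm FRET as viability; concentration-effect curves classified.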
# [13] = molecular target: Glutaminase kidney isoform, mitochondrial (Homo sapiens) (UniProt O94925); test: qHTS for Inhibitors of Glutaminase (GLS): LOPAC Validation (AID 624146); also: nearly all actives have a fitted effect of over 60% in size; also: potency is read from the fitted curve at half-maximal effect
# Method in brief: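 Read-out is an Amplex red fluorescence increase coupled through glutamate oxidase and HRP, measured before and after 30 min room-temperature incubation. hKGA is in 45 mM KH2PO4 (pH 8.2) with 0.02% Tween-20; glutamine added as 1mM solution.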
# [14] = molecular target: Glucagon-like peptide 1 receptor (Homo sapiens) (UniProt P43220); test: qHTS of GLP-1 Receptor Agonists: LOPAC Validation (AID 624148);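 also: higher luminescence signal means agonism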
# Method in brief: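 HEK293 cells stably co-expressing a cAMP-responsive luciferase reporter and a hypersensitive GLP-1R were plated 12 h at 37 °C and exposed to compounds for 4-6 hr at 37 °C, 5% CO2. Luminescence was read 12 min after adding detection reagent.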
# [15] = qHTS of Trypanosoma Brucei Inhibitors: LOPAC Validation (AID 624147)
# Method in brief: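 ADP (130 uM final) triggers the TbPYK reaction after compound addition; incubation is 45 min at room temperature. Kinase-Glo Plus is then added and luminescence imaged. Normalized data are fitted to concentration-effect curves.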
# [16] = qHTS of Nrf2 Activators: LOPAC Validation (AID 624149)
# Method in brief: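 ARE reporter activation measured in AREc32 firefly luciferase cells after 24 hr compound exposure; Steady-Glo luminescence.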
# Sequence of Glucagon-like peptide 1 receptor (Homo sapiens) (P43220 whole entry, looked up): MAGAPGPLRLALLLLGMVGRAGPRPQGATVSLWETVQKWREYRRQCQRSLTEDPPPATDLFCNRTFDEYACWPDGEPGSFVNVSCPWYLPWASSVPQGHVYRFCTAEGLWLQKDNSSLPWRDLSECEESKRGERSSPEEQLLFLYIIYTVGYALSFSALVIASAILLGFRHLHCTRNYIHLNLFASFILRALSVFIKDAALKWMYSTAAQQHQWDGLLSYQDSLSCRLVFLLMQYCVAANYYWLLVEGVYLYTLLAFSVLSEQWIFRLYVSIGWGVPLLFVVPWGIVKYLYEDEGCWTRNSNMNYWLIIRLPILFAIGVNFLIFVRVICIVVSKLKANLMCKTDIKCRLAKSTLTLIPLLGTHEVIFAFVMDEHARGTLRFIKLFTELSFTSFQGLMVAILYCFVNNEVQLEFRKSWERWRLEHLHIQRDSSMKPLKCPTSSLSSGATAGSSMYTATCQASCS
# Sequence of Glutaminase kidney isoform, mitochondrial (Homo sapiens) (O94925 whole entry, looked up, canonical isoform): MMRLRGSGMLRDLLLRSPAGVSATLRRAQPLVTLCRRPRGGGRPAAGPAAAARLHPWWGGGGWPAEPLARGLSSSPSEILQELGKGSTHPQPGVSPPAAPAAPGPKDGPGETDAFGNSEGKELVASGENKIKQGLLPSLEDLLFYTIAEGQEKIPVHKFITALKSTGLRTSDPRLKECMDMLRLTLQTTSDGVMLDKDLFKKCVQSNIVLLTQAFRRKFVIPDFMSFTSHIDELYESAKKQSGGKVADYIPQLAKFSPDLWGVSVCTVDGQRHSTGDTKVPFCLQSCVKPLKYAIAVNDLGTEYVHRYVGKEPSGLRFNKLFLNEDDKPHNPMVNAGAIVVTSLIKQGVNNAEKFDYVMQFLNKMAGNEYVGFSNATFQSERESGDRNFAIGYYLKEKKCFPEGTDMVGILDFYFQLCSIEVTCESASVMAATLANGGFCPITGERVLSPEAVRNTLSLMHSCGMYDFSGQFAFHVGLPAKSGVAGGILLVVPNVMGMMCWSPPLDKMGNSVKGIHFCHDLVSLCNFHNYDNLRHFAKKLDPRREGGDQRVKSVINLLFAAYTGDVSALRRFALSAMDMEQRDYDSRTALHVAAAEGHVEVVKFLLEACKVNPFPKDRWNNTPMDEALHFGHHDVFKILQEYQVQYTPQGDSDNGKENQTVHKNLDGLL
# Sequence of Voltage-gated inwardly rectifying potassium channel KCNH2 (Homo sapiens) (Q12809 whole entry, looked up): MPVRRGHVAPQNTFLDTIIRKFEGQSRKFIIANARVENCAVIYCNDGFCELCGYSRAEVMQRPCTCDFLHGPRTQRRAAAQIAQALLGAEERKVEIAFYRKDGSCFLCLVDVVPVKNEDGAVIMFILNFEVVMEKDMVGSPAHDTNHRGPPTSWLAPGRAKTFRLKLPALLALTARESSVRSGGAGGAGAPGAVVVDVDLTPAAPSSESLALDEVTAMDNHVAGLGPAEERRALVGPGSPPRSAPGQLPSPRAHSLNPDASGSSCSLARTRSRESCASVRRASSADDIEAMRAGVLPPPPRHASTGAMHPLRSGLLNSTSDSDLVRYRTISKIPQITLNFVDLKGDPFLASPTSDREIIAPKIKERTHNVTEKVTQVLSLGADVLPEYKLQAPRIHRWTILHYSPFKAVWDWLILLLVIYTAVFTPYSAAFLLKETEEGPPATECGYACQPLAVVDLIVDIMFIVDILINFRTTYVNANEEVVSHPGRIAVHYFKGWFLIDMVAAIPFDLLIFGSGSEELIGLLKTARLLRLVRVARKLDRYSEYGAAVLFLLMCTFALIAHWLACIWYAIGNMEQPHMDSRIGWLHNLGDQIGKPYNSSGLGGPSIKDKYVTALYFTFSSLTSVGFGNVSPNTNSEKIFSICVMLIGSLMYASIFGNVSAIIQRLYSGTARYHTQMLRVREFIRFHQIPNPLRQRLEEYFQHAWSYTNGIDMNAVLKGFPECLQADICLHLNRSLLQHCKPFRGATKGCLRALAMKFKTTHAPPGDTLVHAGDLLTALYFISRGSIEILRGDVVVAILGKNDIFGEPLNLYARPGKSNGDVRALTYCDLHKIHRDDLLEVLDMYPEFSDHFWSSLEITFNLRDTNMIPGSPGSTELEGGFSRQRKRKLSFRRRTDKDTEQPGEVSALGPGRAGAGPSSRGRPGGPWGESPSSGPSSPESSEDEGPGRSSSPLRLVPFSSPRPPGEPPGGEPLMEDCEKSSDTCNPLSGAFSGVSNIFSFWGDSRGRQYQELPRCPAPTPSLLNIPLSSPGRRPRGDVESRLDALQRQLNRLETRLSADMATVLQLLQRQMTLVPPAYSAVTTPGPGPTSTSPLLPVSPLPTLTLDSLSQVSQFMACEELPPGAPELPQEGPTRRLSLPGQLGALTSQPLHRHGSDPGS
# Sequence of Thyroid hormone receptor beta (Homo sapiens) (P10828 whole entry, looked up): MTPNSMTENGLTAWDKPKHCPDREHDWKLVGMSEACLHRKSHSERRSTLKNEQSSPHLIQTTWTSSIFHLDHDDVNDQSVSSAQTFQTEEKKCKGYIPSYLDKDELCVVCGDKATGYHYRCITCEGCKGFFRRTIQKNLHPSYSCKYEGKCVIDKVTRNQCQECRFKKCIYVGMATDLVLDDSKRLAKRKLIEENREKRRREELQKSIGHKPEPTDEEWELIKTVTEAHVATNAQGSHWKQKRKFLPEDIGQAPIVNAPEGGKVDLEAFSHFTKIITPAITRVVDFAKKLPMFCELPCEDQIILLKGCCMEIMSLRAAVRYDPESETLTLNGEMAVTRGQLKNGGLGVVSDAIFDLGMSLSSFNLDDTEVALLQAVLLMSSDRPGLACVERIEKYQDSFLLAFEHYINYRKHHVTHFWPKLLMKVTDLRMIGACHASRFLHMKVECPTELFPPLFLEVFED
# Sequence of Retinoic acid receptor RXR-alpha (Homo sapiens) (P19793 whole entry, looked up): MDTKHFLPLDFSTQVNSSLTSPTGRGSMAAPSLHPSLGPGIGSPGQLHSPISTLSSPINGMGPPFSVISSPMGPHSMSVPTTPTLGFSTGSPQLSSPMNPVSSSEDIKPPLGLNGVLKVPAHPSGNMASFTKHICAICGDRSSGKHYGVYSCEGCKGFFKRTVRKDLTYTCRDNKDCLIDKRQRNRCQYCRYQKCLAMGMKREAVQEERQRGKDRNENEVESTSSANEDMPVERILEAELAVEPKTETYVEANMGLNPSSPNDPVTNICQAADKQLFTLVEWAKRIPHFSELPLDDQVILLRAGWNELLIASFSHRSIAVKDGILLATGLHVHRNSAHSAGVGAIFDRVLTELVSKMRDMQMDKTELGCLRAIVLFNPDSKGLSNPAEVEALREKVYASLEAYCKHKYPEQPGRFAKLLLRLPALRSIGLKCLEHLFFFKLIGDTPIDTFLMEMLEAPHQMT
# Sequence of Vitamin D3 receptor (Homo sapiens) (P11473 whole entry, looked up): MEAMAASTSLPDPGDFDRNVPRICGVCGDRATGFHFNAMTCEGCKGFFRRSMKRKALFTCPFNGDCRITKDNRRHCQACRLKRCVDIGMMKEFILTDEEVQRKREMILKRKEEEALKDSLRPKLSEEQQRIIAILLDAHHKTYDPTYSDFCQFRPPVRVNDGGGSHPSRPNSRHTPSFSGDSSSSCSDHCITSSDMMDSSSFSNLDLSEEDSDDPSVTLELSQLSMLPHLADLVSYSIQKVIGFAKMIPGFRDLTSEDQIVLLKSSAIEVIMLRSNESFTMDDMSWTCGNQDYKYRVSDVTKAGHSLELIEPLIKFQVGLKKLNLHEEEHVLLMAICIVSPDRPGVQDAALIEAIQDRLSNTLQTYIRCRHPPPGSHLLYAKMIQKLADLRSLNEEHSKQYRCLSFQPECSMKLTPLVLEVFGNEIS
# Sequence of Luciferin 4-monooxygenase (Photinus pyralis) (P08659 whole entry, looked up): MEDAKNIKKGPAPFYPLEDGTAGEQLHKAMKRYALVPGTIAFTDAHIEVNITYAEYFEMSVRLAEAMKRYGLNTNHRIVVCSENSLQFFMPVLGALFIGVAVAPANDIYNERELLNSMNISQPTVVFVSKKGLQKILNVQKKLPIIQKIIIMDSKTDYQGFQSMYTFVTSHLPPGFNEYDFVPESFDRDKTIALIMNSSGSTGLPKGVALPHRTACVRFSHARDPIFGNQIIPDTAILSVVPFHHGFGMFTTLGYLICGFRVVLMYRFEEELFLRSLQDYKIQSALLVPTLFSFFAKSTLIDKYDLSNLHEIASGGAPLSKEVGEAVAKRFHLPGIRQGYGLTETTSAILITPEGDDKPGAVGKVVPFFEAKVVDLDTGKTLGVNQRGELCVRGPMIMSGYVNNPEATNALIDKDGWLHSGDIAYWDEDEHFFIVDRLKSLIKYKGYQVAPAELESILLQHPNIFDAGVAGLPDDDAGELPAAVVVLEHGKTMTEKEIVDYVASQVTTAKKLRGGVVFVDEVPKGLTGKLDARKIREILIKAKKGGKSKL
compound,measurement,setting,value
C=C[C@H]1CN2CC[C@H]1C[C@@H]2[C@@H](O)c1ccnc2ccccc12,Potency,[1],14100 nM (active)
Oc1ccc2c3c1O[C@H]1[C@@H](O)CC[C@@]4(O)[C@@H](C2)N(CC2CCC2)CC[C@]314,Potency,[1],inactive
O=c1ccc2cc(O[C@@H]3O[C@H](CO)[C@@H](O)[C@H](O)[C@H]3O)c(O)cc2o1,Potency,[1],inactive
C[C@]12CC[C@H](OS(=O)(=O)O)CC1=CC[C@@H]1[C@@H]2CC[C@]2(C)C(=O)CC[C@@H]12,Potency,[1],inactive
CCC(=O)O[C@]1(c2ccccc2)CCN(C)C[C@H]1C,Potency,[1],inactive
CCCCCCC(=O)O[C@H]1CC[C@H]2[C@@H]3CC[C@H]4CC(=O)C=C(C)[C@]4(C)[C@H]3CC[C@]12C,Potency,[1],14100 nM (active)
C[CH2][Hg][S]c1ccccc1C(=O)O,max response,[2],-29.7%
same,Potency,[3],2240 nM (active)
same,Potency,[1],inactive
same,Potency,[4],1280 nM (active)
same,Potency,[5],721 nM (active)
C[N+]1(C)CCC(OC(=O)C(c2ccccc2)c2ccccc2)CC1,Potency,[1],inactive
CC(=O)O[C@H]1C[C@H](O[C@H]2[C@@H](O)C[C@H](O[C@H]3[C@@H](O)C[C@H](O[C@H]4CC[C@@]5(C)[C@H](CC[C@@H]6[C@@H]5C[C@@H](O)[C@]5(C)[C@@H](C7=CC(=O)OC7)CC[C@]65O)C4)O[C@@H]3C)O[C@@H]2C)O[C@H](C)[C@H]1O[C@@H]1O[C@H](CO)[C@@H](O)[C@H](O)[C@H]1O,Potency,[1],inactive
CN1[C@H]2CC[C@@H]1[C@@H](C(=O)O)[C@@H](OC(=O)c1ccccc1)C2,Potency,[1],inactive
CC1(C)S[C@@H]2[C@H](N)C(=O)N2[C@H]1C(=O)O,Potency,[1],inactive
C[C@]12CCC(=O)C[C@@H]1CC[C@@H]1[C@@H]2CC[C@]2(C)[C@@H](O)CC[C@@H]12,Potency,[6],inactive
same,outcome,[7],inactive
same,max response,[8],21%
same,outcome,[9],inactive
same,max response,[2],16.7%
same,max response,[3],-6.47% (inactive)
same,activity change % (negative = inhibition),[10],2.39% (inactive)
same,Potency,[1],inactive
same,Potency,[11],inactive
same,Potency,[4],inactive
same,Potency,[12],inactive
CNc1ccc(C(=O)CC(O)CCC(C)C2OC(=O)CC(O)CC(=O)CC(O)CC(O)CC(O)CC(O)CC3(O)CC(O)C(C(=O)OC)C(CC(O[C@@H]4O[C@H](C)[C@@H](O)[C@H](N)[C@@H]4O)/C=C/C=C/C=C/C=C/C=C/C=C/C=C/C2C)O3)cc1 (some centres undefined),Potency,[1],inactive
COc1ccc(OC)c(C(O)C(C)N)c1 (centres undefined),Potency,[13],inactive
O=C1CC[C@@]2(O)C3Cc4ccc(O)c5c4C2(CCN3CC2CC2)[C@H]1O5 (some centres undefined),outcome,[14],inactive
C/C(=C\c1csc(C)n1)[C@@H]1C[C@@H]2O[C@]2(C)CCC[C@H](C)[C@H](O)[C@@H](C)C(=O)C(C)(C)[C@@H](O)CC(=O)O1,Potency,[1],inactive
same,Potency,[5],57.3 nM (active)
C[C@]12Cc3cn4c(nc3C=C1CCC1C2CC[C@@]2(C)[C@H]1CC[C@@]2(O)C#N)nc1ccccc14 (some centres undefined),Potency,[1],2000 nM (active)
same,Potency,[13],inactive
same,Potency,[15],inactive
same,outcome,[14],inactive
same,Potency,[16],inactive
CCC(C)(S(=O)(=O)CC)S(=O)(=O)CC,Potency,[1],inactive
same,Potency,[5],inactive
same,Potency,[12],inactive
C[N+](C)(C)CCOC(=O)CBr,Potency,[1],inactive
same,Potency,[13],inactive
same,Potency,[15],inactive
same,outcome,[14],inactive
same,Potency,[16],inactive
COc1ccc(CNC(=O)/C=C/c2ccc3[nH]cc(CCN(C)C)c3c2)cc1,Potency,[1],11200 nM (active)
same,Potency,[13],inactive
same,Potency,[15],inactive
same,outcome,[14],inactive
same,Potency,[16],inactive
OC1CCCCC1N1CCC(c2ccccc2)CC1 (centres undefined),Potency,[1],inactive
same,Potency,[13],inactive
same,Potency,[15],inactive
same,outcome,[14],inactive
same,Potency,[16],inactive
N[C@@H](CCl)C(=O)O,Potency,[1],inactive
same,Potency,[13],inactive
same,Potency,[15],inactive
same,outcome,[14],inactive
same,Potency,[16],inactive
COc1ccc2c(c1)[C@@]13CCCC[C@H]1[C@@H](C2)NCC3,Potency,[1],11200 nM (active)
same,Potency,[13],inactive
same,Potency,[15],inactive
same,outcome,[14],inactive
same,Potency,[16],inactive
NC(CCCCCP(=O)(O)O)C(=O)O (centres undefined),Potency,[1],inactive
same,Potency,[13],inactive
same,Potency,[15],inactive
same,outcome,[14],inactive
same,Potency,[16],inactive
NCCCP(=O)(O)O,Potency,[1],inactive
same,Potency,[13],inactive
same,Potency,[15],inactive
same,outcome,[14],inactive
same,Potency,[16],inactive
C=CCN1CC[C@]23c4c5ccc(O)c4O[C@H]2/C(=N/NC(=O)c2ccccc2)CC[C@@]3(O)[C@H]1C5,Potency,[1],3160 nM (active)
same,Potency,[13],14100 nM (active)
same,Potency,[15],inactive
same,outcome,[14],inactive
same,Potency,[16],inactive
CC(C)NP(=O)(NC(C)C)OP(=O)(NC(C)C)NC(C)C,Potency,[1],inactive
same,Potency,[13],inactive
same,Potency,[15],inactive
same,outcome,[14],inactive
same,Potency,[16],inactive
CN1CCC(c2c[nH]c3ccc(O)cc23)CC1,Potency,[1],2000 nM (active)
same,Potency,[13],1260 nM (active)
same,Potency,[15],inactive
same,outcome,[14],inactive
same,Potency,[16],inactive
NCC(O)c1cc(O)c(O)cc1F (centres undefined),Potency,[1],inactive
same,Potency,[13],inactive
same,Potency,[15],inactive
same,outcome,[14],inactive
same,Potency,[16],inactive
